CRFBP-R2 block: antagonists of CRF-binding protein/CRF-R2 receptor complex | HEK293 CRF-R2/CRF-BP, CRF-induced calcium fluorescence | inhibition, % at 11.8 µM | 350,000 tested, 0.59% active;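 active = inhibition of the ligand-induced calcium signal above about 50% at the single tested concentration, limit read from the data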
GRIN3A LBD mod: modulators (binders) of human NR3A ligand-binding domain. Tm shift relative to glycine control, % at 25 µM. NR3A LBD differential scanning fluorimetry, Tm shift; 0% = protein alone, 100% = glycine-bound protein. AID 1259313. 340,000 tested, 2.5% active;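 active = melting temperature shift of at least 10% of the positive control shift, at one fixed dose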
TMEM16A act: activators or potentiators of mouse TMEM16A chloride channel. HEK293 TMEM16A/YFP-H148Q/I152L, iodide quench fluorescence; stronger effect = lower value. B-score at 10 µM. 340,000 tested, 0.3% active;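 active = fluorescence-ratio B-score plate-corrected deviation score at least 3 library SD below zero, with starting fluorescence score within 5 deviations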;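 note: channel opened by trigger with iodide after compound preincubation; score built on the fluorescence ratio of max minus min over baseline; more negative score means more quench and so TMEM16A activation or potentiation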
Target sequence (Q8BHY3 whole entry, looked up): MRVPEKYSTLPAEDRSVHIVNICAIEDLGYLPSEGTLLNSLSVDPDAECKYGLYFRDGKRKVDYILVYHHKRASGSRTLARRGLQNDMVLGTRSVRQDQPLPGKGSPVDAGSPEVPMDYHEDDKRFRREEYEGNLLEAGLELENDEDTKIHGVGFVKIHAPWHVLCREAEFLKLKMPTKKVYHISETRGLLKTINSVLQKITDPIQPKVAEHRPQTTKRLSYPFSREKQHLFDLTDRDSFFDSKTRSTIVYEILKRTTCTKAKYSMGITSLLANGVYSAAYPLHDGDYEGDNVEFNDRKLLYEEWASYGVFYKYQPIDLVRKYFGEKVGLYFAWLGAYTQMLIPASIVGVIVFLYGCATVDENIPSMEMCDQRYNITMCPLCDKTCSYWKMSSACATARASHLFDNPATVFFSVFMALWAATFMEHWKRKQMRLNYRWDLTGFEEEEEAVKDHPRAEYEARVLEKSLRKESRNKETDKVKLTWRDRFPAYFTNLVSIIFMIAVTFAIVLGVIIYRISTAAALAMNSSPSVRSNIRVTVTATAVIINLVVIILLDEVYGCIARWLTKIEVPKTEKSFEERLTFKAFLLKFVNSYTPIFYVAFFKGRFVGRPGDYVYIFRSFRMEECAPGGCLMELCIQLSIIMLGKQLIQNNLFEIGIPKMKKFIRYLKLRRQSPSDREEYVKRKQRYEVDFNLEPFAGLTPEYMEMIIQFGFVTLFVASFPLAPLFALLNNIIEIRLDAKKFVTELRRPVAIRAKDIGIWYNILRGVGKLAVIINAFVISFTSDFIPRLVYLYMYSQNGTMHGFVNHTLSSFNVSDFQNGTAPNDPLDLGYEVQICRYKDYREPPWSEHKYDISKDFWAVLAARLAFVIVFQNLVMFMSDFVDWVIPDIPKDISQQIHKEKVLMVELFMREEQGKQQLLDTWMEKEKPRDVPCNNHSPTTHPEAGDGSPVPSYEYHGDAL
CRFBP-R2 agonist: agonists of human CRF-binding protein/CRF-R2 receptor complex | HEK293 CRF-R2/CRF-BP, calcium dye fluorescence (FLIPR); percent of saturating CRF peptide response | activation, % at 13.2 µM | 350,000 tested, 0.46% active;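 active = activation of at least 50%, plus an integration ratio under a set limit after plate pattern correction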;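 note: plate controls were neutral control wells without compound for no effect and CRF at EC100 for full effect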
TMEM16A inh: mouse TMEM16A channel inhibition, primary screen | Q8BHY3 | HEK293 TMEM16A/YFP iodide influx fluorescence, ionomycin | normalized B-score (activity score, 25-100; higher = stronger inhibition) at 10 µM | 310,000 tested, 1.2% active | AID 588511;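 active = ratio plate-corrected score three or more library SD toward inhibition, starting fluorescence score within five deviations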;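 note: score derived from kinetic fluorescence span divided by baseline fluorescence per well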
MPTP block: permeability transition pore inhibition; isolated mouse mitochondria, Ca2+ swelling absorbance, 30 min; inhibition, % at 10 µM; 360,000 tested, 1.4% active; AID 602449;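 active = inhibition of 50% or more, scaled per plate between neutral and stimulator controls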;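 note: 0% = DMSO wells given calcium and 100% = 1 mM EGTA wells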
MPTP counter: Rhodamine 123 counter-screen of mitochondrial pore hits | shares compounds with MPTP block | isolated mitochondria, membrane potential, Rhodamine 123 fluorescence | inhibition, % at 10 µM | 5,000 tested, 78% active | AID 624504; in the data active = inhibition above about 22%;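 note: 0% = DMSO vehicle and 100% = positive control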
MPTP abs DR: dose response confirmation of mitochondrial permeability transition pore inhibitors; IC50, µM; isolated mitochondria swelling, absorbance; 780 tested, 58% active; shares compounds with MPTP block; in the data active = IC50 below about 20 µM
MPTP counter DR: counter-screen for mitochondrial permeability transition pore inhibitors, dose response; IC50, µM; 780 tested, 49% active; shares compounds with MPTP block; isolated mitochondria counterscreen, fluorescence read-out; in the data active = IC50 below about 80 µM
An asterisk follows results filed as active; i = inactive; · = no result shown. Shown are actives, neighbours in structure and some others; about 5.1% of the full set was active somewhere.

SMILES | CRFBP-R2 block | GRIN3A LBD mod | TMEM16A act | CRFBP-R2 agonist | TMEM16A inh | MPTP block | MPTP counter | others
Cc1ccc(NC(=O)c2cc(-c3cccc(O)c3)on2)cc1C | 49 | 4 | i | 3 | i | 105* | 20*
Cc1occc(=O)c1OC(=O)Nc1ccc(Cl)c(Cl)c1 | 14 | 38* | i | 16 | i | 99* | 78*
COc1ccc(/C=N/Nc2nc(N3CCCCC3)nc(N3CCCCC3)n2)cc1[N+](=O)[O-] | 16 | -1 | i | 0 | i | 0 | ·
CN(CCc1ccccc1)C(=O)CCc1nnc(Cc2ccc3c(c2)OCO3)o1 | 7 | -1 | i | 0 | i | 0 | ·
O=C(c1ccc2c(=O)n(C3CCCC3)c(=S)[nH]c2c1)N1CCCCCC1 | -30 | -5 | i | 3 | i | 89* | 79*
Cc1cc(SCC(=O)N/N=C/c2ccc(O)c(O)c2O)c(C)cc1Br | -53 | 25* | i | -6 | i | 92* | 57*
CN(C)C(CNc1ccc(C(F)(F)F)cn1)c1ccccc1 (stereo unspecified) | -38 | 3 | i | 3 | i | 68* | -4 | MPTP abs DR=i;MPTP counter DR=>80
CC(=O)Nc1ccc(S(=O)(=O)Nc2cccc(-c3nc4cc(C)ccc4o3)c2)cc1 | -9 | 16* | i | 2 | i | 96* | 74*
O=C(Nc1cc(S(=O)(=O)N2CCOCC2)ccc1N1CCOCC1)c1ccc(Cl)nc1 | 8 | -3 | i | -2 | i | 2 | ·
O=C(Nc1cccc(Cl)c1)N1CCCCCC1 | -9 | -1 | i | -1 | i | 1 | ·
COC(=O)c1ccc(NC(=O)Nc2ccccc2F)cc1 | -37 | 4 | i | -1 | i | 54* | 84*
COc1ccccc1CNc1nc(NCc2ccccc2SC)c2sccc2n1 | · | · | · | · | · | 85* | 84*
CN(C)CCCN1c2ccccc2CCc2ccc(Cl)cc21 | -11 | 1 | i | 1 | i | 80* | -15
COCC#Cc1cnc2c(c1)C(=O)N([C@H](C)CO)C[C@H](C)[C@@H](CN(C)S(=O)(=O)c1ccccc1)O2 | -7 | · | · | 0 | · | -4 | ·
CCCCNC(=O)C1c2ccccc2OCC(=O)N1CC(F)(F)F (stereo unspecified) | · | · | · | · | · | 1 | ·
N#Cc1ccccc1NC(=O)C1SC(=Nc2ccccc2)C(C(=O)Nc2ccc(Cl)cc2)=C1N (stereo unspecified) | -18 | 22* | i | 2 | i | 62* | 65*
CNC(=O)N(O)C1N(/N=C/c2ccc(N(C)C)cc2)C(=S)SC1(C)C (stereo unspecified) | -2 | 0 | i | -2 | i | 3 | ·
CCOC(=O)C1=CCN(S(=O)(=O)c2ccccc2Cl)C1c1cccc(Cl)c1 (stereo unspecified) | · | · | · | · | · | 0 | ·
CCCN(CCC)CCNS(=O)(=O)c1ccc2c(c1)CCN2C(=O)C1CCC1 | -11 | 0 | i | -1 | i | -1 | ·
CC(=O)Nc1ccc(OCc2cccc([N+](=O)[O-])c2)cc1 | 2 | -1 | i | 0 | i | -1 | ·
CCOc1ccc(Nc2c3ccccc3nc3ccccc23)cc1 | 13 | -1 | i | 0 | i | 96* | 85*
O=C(/C=C/c1ccc([N+](=O)[O-])cc1)Nc1ncc([N+](=O)[O-])s1 | 1 | 10 | i | 42 | · | 83* | 63*
C/C=C1\COC(C(=O)NCc2ccncc2)(C(F)(F)F)C=C1C=C1CCCCC1 (stereo unspecified) | 6 | 1 | i | 1 | i | 3 | ·
CC1(C)C(=O)OC(c2cc(Br)ccc2O)C(C)(C)C1=O (stereo unspecified) | 29 | -13 | i | -3 | i | 82* | 89*
CCc1cc2c(=O)c(-c3cnn(-c4ccccc4)c3)c(C)oc2cc1OCC(=O)Nc1ccc(F)c(F)c1 | -18 | 4 | i | 3 | i | 80* | -3 | MPTP abs DR=>100;MPTP counter DR=>80
SMILES | CRFBP-R2 block | GRIN3A LBD mod | TMEM16A act | CRFBP-R2 agonist | TMEM16A inh | MPTP block | MPTP counter | others
Cn1c(OCc2ccc3c(c2)OCO3)nc2c1c(=O)n(Cc1ccc(Cl)c(Cl)c1)c(=O)n2C | 6 | 0 | i | 3 | i | -1 | ·
COCC(=O)N1CCC(Oc2ccc(C(=O)N(C)C(C)c3ccon3)cc2)CC1 (stereo unspecified) | 1 | 0 | i | 0 | i | -1 | ·
Cc1nn(-c2cccc(Cl)c2)c2nc(C(F)(F)F)[nH]c(=O)c12 | 86* | 0 | i | 26 | 100* | 98* | 53*
O=C(CSc1nc2ccccc2s1)NNC(=S)Nc1ccc(Cl)cc1 | -5 | 32* | i | -2 | i | 93* | 86*
Cc1nn(Cc2ccccc2Cl)c(C)c1C(=O)NC1=NCCS1 | 11 | -3 | i | -1 | i | 1 | ·
COc1ccc2c(c1)c(CC(=O)Nc1ccccc1OC)c(C)n2C(=O)c1ccc(Cl)cc1 | 33 | -2 | i | 2 | i | 3 | ·
CC1(C(=O)NS(=O)(=O)c2cccc(C#N)c2)CCN1C(=O)c1ccccc1 (stereo unspecified) | · | · | · | · | · | -1 | ·
CCOc1cc(C)c(C(C)C)cc1S(=O)(=O)N1CC(C)OC(C)C1 (stereo unspecified) | 1 | 0 | i | 3 | i | -3 | ·
O=C(Nc1cc2c3c(c1)CC(=O)N3CCC2)c1ccc(Br)o1 | 17 | 0 | i | 1 | i | 0 | ·
Cc1ccc(NC(=O)C(=O)NCc2ccc(/C=C(/C#N)C(=O)NCc3cccnc3)o2)cc1C | -15 | -1 | i | -1 | i | 60* | 76*
O=[N+]([O-])c1cc([N+](=O)[O-])c2cc(-c3cccnc3)[nH]c2c1 | 10 | -4 | i | 0 | i | 52* | 56*
O=C(Nc1cccc(Cl)c1)Nc1cccc(C(=O)O)c1 | 1 | -11 | i | -3 | i | 5 | ·
Cc1ccc(NC(=O)c2cccs2)cc1S(=O)(=O)Nc1cccc(Cl)c1 | -26 | 35* | i | -2 | 100* | 60* | 68*
COc1ccc(NC(=O)COC(=O)CC2Sc3ccccc3NC2=O)cc1 (stereo unspecified) | 19 | 4 | i | 0 | · | -1 | ·
CSc1ccccc1NC(=O)Nc1ccc(Cl)cc1 | -29 | 3 | i | 3 | i | 92* | 75*
O=[N+]([O-])c1cccc(S(=O)(=O)Nc2nc3ccccc3nc2Nc2cccc(S(=O)(=O)N3CCCCC3)c2)c1 | 90* | -4 | -5.3* | 11 | · | 60* | 30*

High-throughput results: PubChem BioAssay, several laboratories
